Many of the other results were omitted from the sample, so hits are more common in it than they were.
KDM5B inhibitor – Primary screen for KDM5B Histone Demethylases FDH-coupled qHTS. Lysine-specific demethylase 5B (Homo sapiens), Q9UGL1. KDM5B demethylase, FDH-coupled NADH fluorescence (FDH is formaldehyde dehydrogenase). Potency, µM (top dose mostly 57.7 µM), usual class: inhibitors. actives 2.6% (n = 220,000). AID 1347165, 2019; active = well fitted inhibition curve with a large enough effect; also: 0% is about no effect; nearly all actives have a fitted effect of over 70% in size
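Measured: NADH fluorescence change, 30 min, RT. System: KDM5BΔAP 200 nM final, H3K4me3 peptide, α-KG, Fe(II), ascorbate, NAD⁺ plus FDH, pH 7.5 HEPES. Compounds: titrated, 10 min pre-incubation with enzyme.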
Active calls of the source: *; i = inactive. Potency is read from the fitted curve at half-maximal effect.

SMILES	KDM5B inhibitor
CCOCC1(C)COc2ccc(C(=O)Nc3ccccn3)cc2N1 (stereo not drawn)	32µM*
CC(C)c1nc2c(c(-c3ccc(O)cc3)n1)CN(Cc1ccc(C(F)(F)F)cc1)CC2	i
COc1ccc(-c2cc3c(ccn3C)c(C(=O)NCc3c(C)cc(C)[nH]c3=O)n2)cc1	i
CCOc1ccc(CC(=O)NCc2nnc3ccc(-c4ccccc4)nn23)cc1	i
Cc1cc(/C=C/C(=O)c2ccc(O)cc2)cc(C)c1O	i
CCN(CC)c1cc(CCC(=O)N2CCC(COC)CC2)ccn1	25µM*
Cc1ccc(S(=O)(=O)NC[C@H]2O[C@@H](CO)[C@@H](O)[C@H]2N2CCCC2)cc1	i
O=C(N[C@H](Cc1ccccn1)C1CC(O)C1)c1n[nH]c2c1CCCC2 (stereo partly drawn)	i
Cc1nnc(-c2cc(-c3cccc(CO)c3)ccn2)n1CCN1CCOCC1	i
FC(F)(F)c1ccc(-c2noc([C@@H]3Cc4nc[nH]c4CN3Cc3cc4ccccc4o3)n2)cc1	25µM*
NC(N)=N/N=C/C(Cl)=C/c1ccccc1	i
CCc1ccc(N2CC(c3noc(-c4ccccn4)n3)CC2=O)cc1 (stereo not drawn)	i
O=C1CC2(CCN(Cc3cccc4ccccc34)CC2)Oc2ccccc21	i
CSCC(=O)Nc1nn(-c2ccc(F)cc2)c2cccc(N3CCOCC3)c12	25µM*
Cc1noc(C)c1-c1cc2cc(C(C)C)oc2c(NCc2cccnc2)n1	i
Cn1c(=O)[nH]c(=O)c2c1nc(NCCc1ccccc1)n2CC(=O)c1ccccc1	i
Cc1cccc(C)c1NC(=O)N1CCN(S(C)(=O)=O)CC1	i
Cc1ccc(C(=O)Nc2ccccc2SCc2cc(=O)n3oc(C)cc3n2)cc1	i
Cc1noc(-c2cccs2)c1C(=O)N(C)Cc1ccccc1	i
CN(C)S(=O)(=O)c1ccc(-c2nc(C#N)c(N3CCN(c4ccccc4)CC3)o2)cc1	i
Cc1ccc(C)c(N2CC(c3nc4ccccc4[nH]3)CC2=O)c1 (stereo not drawn)	i
CCN(CC(=O)Nc1ccccc1OC)C(=O)c1cc(=O)c2cc(C)ccc2o1	i
COC(=O)c1cc(OC(=O)c2cc3ccccc3cc2OC)cc(C(=O)OC)c1	i
C#CCNC(=O)c1nc(-c2c(C)cccc2C)c2ccccn12	40µM*
COc1ccc2oc(=O)c(S(=O)(=O)c3cccc(Cl)c3)cc2c1	i
SMILES	KDM5B inhibitor
COc1ccc(-c2noc(-c3ccc(N4CCOCC4)c([N+](=O)[O-])c3)n2)cc1	i
Cc1ccc(C2Cn3cnc(C(=O)N4CCC(C(=O)NCc5ccccc5)CC4)c3CO2)cc1 (stereo not drawn)	i
CCOC(=O)C1(Cc2ccccc2C(F)(F)F)CCN(C(C)Cc2cccc(C)n2)CC1 (stereo not drawn)	i
O=C(O)c1cnc[nH]1	i
COCCOc1ccnc(-c2noc([C@@H]3CCCN3CC(C)(C)C)n2)c1	i
CCC1(N2CCN(C(=O)c3cc(F)ccc3Cl)CC2)CCN(C(=O)C(C)C)C1 (stereo not drawn)	i
Cc1noc(C)c1-c1cc2c(c(-c3cccnc3)c1)C(=O)N(C)C2	i
O=C(Nc1cccc(C(F)(F)F)c1)c1cnc2c(c1)N(Cc1ccccc1)CCC2	7.1µM*
CC(=O)Nc1ccc(CNCCSCc2cccs2)cc1	i
CCOC(=O)c1c(C)c(CCC(=O)NCCN2CCCCC2)c(C)n1C	i
O=S1(=O)NCC2(CCCN(CCc3ccccc3)C2)Oc2ncccc21 (stereo not drawn)	i
O=C(c1ccc(S(=O)(=O)NCc2cccs2)cc1)N1CCCC1	i
COc1ccc(OC)c(C(=O)COC(=O)c2cc(S(N)(=O)=O)ccc2Br)c1	i
CCN(CC)C(=O)CC1COc2ccc(C(=O)NCCOC)cc2N1C (stereo not drawn)	28µM*
Cc1nnnn1Cc1ccc(C(=O)N2CCc3nc(-c4cn[nH]c4)[nH]c3C2)cc1	i
COCCN1CC2(CCC1=O)CCN(C(=O)c1c(C)cccc1C)CC2	i
C/C(=N\Nc1nnc(Cl)c2ccccc12)c1ccc([N+](=O)[O-])cc1	i
CC(C)NS(=O)(=O)c1cccc(C(=O)N2CCCC2c2ccc3c(c2)OCCO3)c1 (stereo not drawn)	i
CC(C)CNC(=O)CCc1ccc(C#N)cc1	i
O=C(COc1ccc(Cl)cc1)Nc1c(NC2CCCC2)c2ccccc2oc1=O	i
CCCc1noc(-c2cccn3c(CNC(=O)c4ccc5cc[nH]c5c4)nnc23)n1	i
O=c1[nH]cnc2c1nc(SCc1cccc(Cl)c1)n2-c1ccccc1	i
CCCn1cc(CNC(=O)c2ccc3c(c2)n(CC)c(=O)c2ccnn23)c(C)n1	22µM*
O=C(Nc1cccnc1)c1nc2c(o1)CCN(Cc1ccc3[nH]ccc3c1)CC2	i
COCCOc1ncccc1-c1noc([C@@H]2CCCN2Cc2cccc(C#N)c2)n1	i
